Sampled rows, rich in hits. Any-hit rate of the full collection: about 11%.
JMJD2A Tudor: blocks the human JMJD2A Tudor domain; AlphaScreen JMJD2A-Tudor / H3K4me3 peptide binding; Potency, µM (titrated, usually from 114 µM), for inactives: top-dose activity change, negative = inhibition, hits mostly inhibitors; hit rate 4.4% among 390,000; AID 504339; note: % is set by controls: 0 for no effect and ±100 for the full control effect; nearly all actives have a fitted effect of over 50% in size
G9a block: blocks human histone lysine methyltransferase G9a; Q96KQ7; G9a H3K9 monomethylation, AlphaScreen, 2 h; Potency, µM (doses to about 102 µM), for inactives: at the top dose activity, negative = inhibition, hits mostly inhibitors; hit rate 8.8% among 350,000; note: % is set by controls: 0 for no effect and ±100 for the full control effect; nearly all actives have a fitted effect of over 75% in size
Target sequence (Q96KQ7 913-1193 limits assumed): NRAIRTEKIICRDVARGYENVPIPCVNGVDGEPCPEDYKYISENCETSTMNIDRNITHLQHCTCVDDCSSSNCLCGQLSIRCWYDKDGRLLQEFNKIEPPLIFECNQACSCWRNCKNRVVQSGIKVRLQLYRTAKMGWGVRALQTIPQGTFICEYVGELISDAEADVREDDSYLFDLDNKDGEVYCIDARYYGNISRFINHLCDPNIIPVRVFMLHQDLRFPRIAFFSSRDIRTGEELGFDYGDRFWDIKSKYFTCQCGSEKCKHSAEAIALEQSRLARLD
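AlphaScreen detection with an anti-monomethyl H3K9 antibody quantified product after a 2 h room-temperature reaction containing 500 nM biotinylated H3K9 peptide, 20 µM SAM and 20 nM enzyme, which had been preincubated 15 min with compound.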
HP1b chromo inh: blocks HP1-beta chromodomain binding to methylated histone tails. P83916. AlphaScreen HP1-beta / biotin-H3K9me3 peptide binding. Potency, µM (top dose mostly 114 µM), inactives show top-dose activity change, negative = inhibition, actives largely listed as inhibitors. hit rate 0.56% among 390,000. AID 540317; note: nearly all actives have a fitted effect of over 70% in size
Target sequence (P83916 whole entry, looked up): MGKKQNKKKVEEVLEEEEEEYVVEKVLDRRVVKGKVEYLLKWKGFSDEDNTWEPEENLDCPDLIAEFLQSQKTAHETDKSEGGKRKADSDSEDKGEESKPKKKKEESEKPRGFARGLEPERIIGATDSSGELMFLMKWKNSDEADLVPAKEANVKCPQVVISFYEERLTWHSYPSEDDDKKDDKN
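HP1-beta protein (50 nM final) preincubated 30 min at room temperature with biotinylated H3(1-18)K9me3 peptide (50 nM) in PBS pH 7.4, 0.01% Tween-20, then compound added for 30 min. AlphaScreen streptavidin donor/nickel chelate acceptor beads (10 ug/mL final), 30 min dark, luminescence read.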
BAZ2B block: BAZ2B (human) inhibition | Q9UIF8 | AlphaScreen BAZ2B-H3K14Ac peptide displacement | Potency, µM (titrated, usually from 114 µM), inactives show top-dose activity change, negative = inhibition, hits mostly inhibitors | hit rate 4.4% among 360,000 | AID 504333; note: % is set by controls: 0 for no effect and ±100 for the full control effect; nearly all actives have a fitted effect of over 60% in size
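AlphaScreen displacement of biotin-H3(5-23)K14Ac peptide (50 nM final) from BAZ2B (50 nM final) in PBS pH 7.4, 0.01% Tween-20; complex preformed 30 min RT, then compounds (top 110 uM) 30 min RT, beads 20 min dark.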
L3MBTL1 block: L3MBTL1 (human) inhibition | AlphaScreen L3MBTL1–H3K9me1 peptide binding | AID 485360 | Potency, µM (top dose mostly 57.1 µM), inactives show top-dose activity, negative = inhibition, actives largely listed as inhibitors | hit rate 0.66% among 230,000 | Q9Y468; note: % is set by controls: 0 for no effect and ±100 for the full control effect; nearly all actives have a fitted effect of over 60% in size
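AlphaScreen proximity signal between nickel-chelate acceptor and streptavidin donor beads (final 10 ug/mL) reports binding of 50 nM L3MBTL1 to 75 nM biotin-H3 K9me1 peptide; complex incubated with compounds 30 min at room temperature; cefsulodin titration as control.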
* marks the source's active call; other numbers are inactive results; ! = not active in a repeat; [ ] = remark or other dose. Calls come from the whole dose curve; as a rule, active = well fitted inhibition curve with a large enough effect; inconclusive = small, poorly fitted or top-dose-only effect; inactive = no such curve, though single readings can be large or run the other way. Potency is the fitted concentration of half-maximal effect.

Results for Cc1cccc(NP(C)(=O)c2nc3c(s2)CCCC3)c1 (stereo not given) ?
JMJD2A Tudor: -9.8%; G9a block: inconclusive; HP1b chromo inh: 39.9%; BAZ2B block: -2.7%; L3MBTL1 block: -1.1%

What do the screens show for `COc1cc(CN=Cc2c(O)n(Cc3ccccc3)c(=S)[nH]c2=O)cc(OC)c1`?
JMJD2A Tudor: -1.1%; HP1b chromo inh: 33.7%; BAZ2B block: -8.4%; L3MBTL1 block: -1.9%

How did CC1Oc2cc3c(-c4c(O)cc(O)c5c(O)c6c(cc45)OC(C)C(C)C6=O)c(O)cc(O)c3c(O)c2C(=O)C1C (stereo not given) do in these assays?
JMJD2A Tudor: 44.7µM*; G9a block: 12.6µM*; HP1b chromo inh: inconclusive; BAZ2B block: 31.6µM*; L3MBTL1 block: 2µM*

How did CC[C@H](C)C(=O)O[C@@H]1[C@H](O)[C@@H]2[C@H](CN3C[C@@H](C)CC[C@@H]3[C@@]2(C)O)[C@@H]2C[C@@]34O[C@@]5(O)[C@@H](OC(=O)[C@](C)(O)CC)CC[C@@]3(C)[C@H]5[C@H](OC(C)=O)[C@@H](OC(C)=O)[C@H]4[C@]12O do in these assays?
G9a block: 25.6%[21.5 µM]

Results for Cc1ccc(OCCOc2cccc(C=C3C(=O)NC(=O)NC3=O)c2)c(C)c1 ?
JMJD2A Tudor: 35.5µM*; G9a block: 28.2µM*; HP1b chromo inh: 67.8%; BAZ2B block: inconclusive; L3MBTL1 block: 26.3%

How did O=C(CCCCCn1c(=S)[nH]c2ccccc2c1=O)N1CCC2(CC1)OCCO2 do in these assays?
JMJD2A Tudor: -22.5%; G9a block: 50.1µM*; HP1b chromo inh: 40.5%; BAZ2B block: -7.2%; L3MBTL1 block: -0.3%

What do the screens show for `CCCCC(=O)N/N=C/c1c(O)n(Cc2ccc(F)cc2)c(=O)[nH]c1=O`?
JMJD2A Tudor: -30.2%; G9a block: -11.8%; HP1b chromo inh: 25.9%; BAZ2B block: inconclusive

How did c1ccc(CN2CCN(Cc3ccc4ccccc4c3)CC2)cc1 do in these assays?
JMJD2A Tudor: 0.794µM*; G9a block: 1.41µM*; HP1b chromo inh: inconclusive; BAZ2B block: 28.2µM*; L3MBTL1 block: -3.6%

What do the screens show for `C[N+]12CCC(CC1)C(C(O)(c1ccccc1)c1cccs1)C2` (stereo not given)?
JMJD2A Tudor: -31.5%; G9a block: 14.1µM*; HP1b chromo inh: 15.1%; BAZ2B block: -0.2%; L3MBTL1 block: 4.8%

Results for Cc1ccc(CNC(=O)CCCn2c(=O)c3sccc3n(CC(=O)Nc3c(C)cccc3C)c2=O)cc1 ?
JMJD2A Tudor: -1.4%; G9a block: -6.1%[59 µM]; HP1b chromo inh: 36.6%; BAZ2B block: -24.2%

Results for Cc1ccc2c(c1)C(=O)CC1(CCC(C(C)(C)C)CC1)O2 (stereo not given) ?
JMJD2A Tudor: 14.1%; G9a block: 89.3%[59 µM]; HP1b chromo inh: 69.0%; BAZ2B block: 42.3%

What do the screens show for `CC1(C)c2[nH]c3ccccc3c2C[C@@H]2C(=O)N(Cc3ccccc3F)C(=O)N21`?
JMJD2A Tudor: inconclusive; HP1b chromo inh: 2.0%

How did O=C1NC(=S)N(c2ccc(Cl)cc2)C(=O)/C1=C/N1CCN(C(=O)c2ccco2)CC1 do in these assays?
JMJD2A Tudor: -8.3%; G9a block: 50.1µM*; HP1b chromo inh: 17.1%; BAZ2B block: -38.9%; L3MBTL1 block: 0.6%

How did COc1ccccc1NC(=O)c1oc2ccccc2c1NC(=O)COc1cccc(C)c1 do in these assays?
JMJD2A Tudor: -13.9%; G9a block: 0.7%[59 µM]; HP1b chromo inh: 42.6%; BAZ2B block: -3.2%

What do the screens show for `COc1ccc(N=Cc2c(O)n(-c3ccc(C)cc3)c(=O)[nH]c2=O)cc1`?
JMJD2A Tudor: -7.0%; G9a block: 8.8%; HP1b chromo inh: 57.1%; BAZ2B block: 5.4%; L3MBTL1 block: 10.5%

Results for CC(C)C[C@H]1CN([C@@H](CC(C)C)CN2CCCC2CN2C(=S)NC[C@@H]2Cc2ccc(O)cc2)C(=S)N1CC1CCCCCC1 (stereo not given in full) ?
JMJD2A Tudor: inconclusive; HP1b chromo inh: 36.3%

How did CN1CCC2(CC1)CCN(C(=O)Oc1ccccc1)CC2 do in these assays?
G9a block: 4.3%[12.7 µM]

Results for CNC(C(=O)c1ccccc1)C(OC(C)C)c1ccc(Cl)cc1 (stereo not given) ?
JMJD2A Tudor: -12.6%; G9a block: 1.4%[12.7 µM]; HP1b chromo inh: 29.1%; BAZ2B block: -16.4%; L3MBTL1 block: 2.7%

How did O=C(O)c1[nH]c(=O)[nH]c(=O)c1F do in these assays?
JMJD2A Tudor: 7.08µM*; G9a block: 28.2µM*; HP1b chromo inh: -1.2%; BAZ2B block: 50.1µM*; L3MBTL1 block: 17.0%

What do the screens show for `COc1ccc2[nH]c(C)c(CCNCc3cn(C)c4ccccc34)c2c1`?
JMJD2A Tudor: 3.16µM*; G9a block: 7.08µM*; HP1b chromo inh: -60.4%; BAZ2B block: 17.8µM*; L3MBTL1 block: inconclusive

Results for CC(=NCCCN1CCCCC1)c1c(O)n(Cc2ccccc2)c(=O)[nH]c1=O ?
JMJD2A Tudor: -17.0%; G9a block: -5.1%[12.7 µM]; HP1b chromo inh: 35.5%; BAZ2B block: -5.2%

What do the screens show for `COc1ccc2[nH]cc(CCN)c2c1`?
JMJD2A Tudor: 50.1µM*; G9a block: 9.3%[59 µM]; HP1b chromo inh: -30.9%; BAZ2B block: inconclusive; L3MBTL1 block: -6.8%

What do the screens show for `Nc1ncnc2c1ncn2[C@@H]1O[C@H](COP(=O)(O)CP(=O)(O)O)[C@@H](O)[C@H]1O`?
JMJD2A Tudor: 79.4µM*; G9a block: 38.2%[59 µM]; HP1b chromo inh: 19.6%

Results for C[N+]1=C2CCCCCN2C(O)(c2ccccc2)C1 (stereo not given) ?
JMJD2A Tudor: 44.7µM*; G9a block: 31.6µM*; HP1b chromo inh: 10.9%; BAZ2B block: -2.5%; L3MBTL1 block: 6.3%

What do the screens show for `COc1cc(OC)c2c(c1)OC(c1ccc(OC)c(OC)c1)C(O)C2` (stereo not given)?
G9a block: -23.9%[2.33 µM]

What do the screens show for `CCOP(=O)(OCC)/C(=N/OC(=O)c1ccc(Cl)cc1Cl)C(N)=O`?
JMJD2A Tudor: -2.8%; G9a block: 50.1µM*; HP1b chromo inh: 75.6%; BAZ2B block: -1.8%; L3MBTL1 block: 6.7%

What do the screens show for `CC(C)N(CC[C@@](C(N)=O)(c1ccccc1)c1ccccn1)C(C)C`?
G9a block: -2.0%[12.7 µM]

Results for O=C(Oc1ccccc1)N1CCC2(CCCN(C(c3ccccc3)c3ccccc3)C2)CC1 ?
G9a block: -12.0%[12.7 µM]

How did O=C(Cc1ccccc1)N1CCN(Cc2ccccc2Cl)CC1 do in these assays?
JMJD2A Tudor: 17.8µM*; G9a block: 44.7µM*; HP1b chromo inh: inconclusive; BAZ2B block: 20µM*

What do the screens show for `COc1ccc2[nH]c3c(c2c1)CCN1C(=O)C(CC(=O)NCc2cccc(C(F)(F)F)c2)C[C@H](C(=O)N2CCCCC2)[C@@]31C` (stereo not given in full)?
JMJD2A Tudor: inconclusive; HP1b chromo inh: -4.1%; L3MBTL1 block: -3.0%

Results for CC(=O)OC1CC[C@]2(C)C(CCC3C2CC[C@]2(C)C(C4=CC(=O)OC4)C(OC(C)=O)CC32O)C1 (stereo not given in full) ?
G9a block: -0.9%[2.33 µM]

Results for COC(=O)[C@]1(C)N[C@H](CN(C)S(=O)(=O)c2ccc(-c3ccccc3)cc2)[C@@H]2C(=O)N(Cc3ccccc3)C(=O)[C@@H]21 ?
JMJD2A Tudor: -18.0%; HP1b chromo inh: 49.7%; L3MBTL1 block: -9.9%

Results for C[N+]1(C)[C@@H]2CC[C@H]1CC(OC(=O)[C@@H](CO)c1ccccc1)C2 (stereo not given in full) ?
JMJD2A Tudor: inconclusive; G9a block: 7.94µM*!; HP1b chromo inh: -8.8%; BAZ2B block: -16.0%

What do the screens show for `NCCc1ccccn1`?
G9a block: -1.9%[59 µM]

Results for C=C(C)[C@H]1CN[C@H](C(=O)O)[C@H]1CC(=O)O ?
JMJD2A Tudor: 39.8µM*; G9a block: 9.4%[12.7 µM]; HP1b chromo inh: inconclusive

How did Cc1ccc(CN2CCN(Cc3ccccc3)CC2)cc1 do in these assays?
JMJD2A Tudor: -17.7%; HP1b chromo inh: 11.4%; BAZ2B block: inconclusive; L3MBTL1 block: -0.6%
